Common to all, as to assay: qHTS profiling for inhibitors of Plasmodium falciparum proliferation (AID 504749); also: nearly all actives have a fitted effect of over 60% in size
Conditions in all cases: P. falciparum in erythrocytes, SYBR Green DNA, 72 h; series mostly up to 28.7 µM
A general note: In qHTS, concentration-response curves come from the screen itself.

For one assay, the system named is ATS189. The procedure, abridged:
(§1)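 Three-day growth assay of blood-stage parasites in erythrocytes (0.3% parasitemia, 2.5% hematocrit) at 37 C, 5% CO2, quantified by SYBR Green DNA staining after overnight detergent lysis.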

A further assay concerns ATS95. The procedure, abridged:
as §1

The subject of a further assay is C2A. Summed up:
as §1

The next assay concerns CP185. Summed up: as §1
Another assay has as its system CP191. Summed up: as §1
The next assay relates to CP192. Summed up:
as §1

The next assay has as its system CP194. Summed up:
as §1

The next assay concerns CP201. The procedure, abridged:
as §1

Another assay deals with CP203. The procedure, abridged: as §1
The test system of another assay is CP211. The procedure, abridged: as §1
The test system of the next assay is CP215. The procedure, abridged: as §1
Another assay deals with CP217. Summed up: as §1
For the next assay, the system named is CP237. The procedure, abridged:
as §1

The subject of another assay is CP238. The procedure, abridged:
as §1

A further assay concerns CP247. Summed up:
as §1

The next assay has as its system CP250. Summed up:
as §1

For another assay, the system named is CP252. The procedure, abridged:
as §1

The next assay deals with CP256. Summed up:
as §1

The subject of another assay is CP260. The procedure, abridged:
as §1

The next assay has as its system CP262. The procedure, abridged: as §1

Inconclusive results are not listed. Calls of active or inactive are those of the source. Calls follow the shape of the dose curve; as a rule, active = well fitted inhibition curve with a large enough effect; inconclusive = small, poorly fitted or top-dose-only effect; inactive = flat fitted curve, though single readings scatter.
Potency is read from the fitted curve at half-maximal effect.

Consider `NC(=O)NO`, for which the Potency result with ATS189, in the assay with ATS95, in the assay on C2A, with CP185, in the assay with CP191 and in the assay with CP192 was “inactive” each time. The Potency result in the assay on CP194, in the assay on CP201, in the assay with CP203, in the assay on CP211, in the assay on CP215 and with CP217 was “inactive” in each case. The Potency result in the assay on CP237, in the assay on CP238, in the assay with CP247, with CP250, in the assay with CP252 and in the assay on CP256 was “inactive” throughout. In addition, the Potency entry in the assay with CP260 and with CP262 was “inactive” throughout.
For the molecule `Cn1cnc2c1c(=O)[nH]c(=O)n2C`, the Potency entry in the assay with ATS189, with ATS95, with C2A, with CP185, in the assay with CP191 and in the assay on CP192 was “inactive” throughout. Also, the Potency entry in the assay on CP194, in the assay on CP201, in the assay with CP203, in the assay on CP211, with CP215 and with CP217 was “inactive” throughout. The Potency entry in the assay with CP237, in the assay on CP238, in the assay on CP247, in the assay with CP250, with CP252 and in the assay on CP256 was “inactive” in each case. The Potency result with CP260 and in the assay with CP262 was “inactive” each time.
Turning to `Cn1c(=O)c2[nH]cnc2n(C)c1=O`, the Potency result in the assay on ATS189, in the assay on ATS95, in the assay on C2A, in the assay with CP185, with CP191 and with CP192 was “inactive” in each case. For the same molecule, the Potency entry with CP194, in the assay with CP201, in the assay with CP203, in the assay with CP211, in the assay on CP215 and with CP217 was “inactive” each time. Besides, the Potency result with CP237, in the assay on CP238, in the assay on CP247, in the assay with CP250, in the assay with CP252 and with CP256 was “inactive” each time. Moreover, the Potency result in the assay on CP260 and in the assay with CP262 was “inactive” each time.
Take `CS(=O)(=O)Nc1ccc([N+](=O)[O-])cc1Oc1ccccc1`: the Potency result in the assay with ATS189, in the assay with ATS95, in the assay with C2A, in the assay on CP185, with CP191 and in the assay with CP192 was “inactive” each time. Besides, the Potency result with CP194, with CP201, in the assay with CP203, in the assay with CP211, with CP215 and in the assay with CP217 was “inactive” each time. The Potency result with CP237, in the assay with CP238, in the assay on CP247, in the assay with CP250, in the assay with CP252 and with CP256 was “inactive” in each case. The Potency result with CP260 and with CP262 was “inactive” throughout.
For `Clc1ccccc1C(c1ccccc1)(c1ccccc1)n1ccnc1`, the Potency is 708 nM (active) in the assay with ATS189; 1000 nM (active) with ATS95; 1780 nM (active) in the assay on C2A; 1780 nM (active) with CP185; 794 nM (active) in the assay on CP191; 1810 nM (active) in the assay on CP192. Besides, the Potency with CP194 is 1440 nM (active); in the assay on CP201, 4550 nM (active); in the assay with CP203, 721 nM (active); in the assay on CP211 it was 2280 nM (active); in the assay with CP215, 1140 nM (active); with CP217, 631 nM (active). Moreover, the Potency in the assay on CP237 is 398 nM (active); in the assay on CP238 it was 794 nM (active); with CP247 it was 891 nM (active); with CP250, 1580 nM (active); in the assay on CP252, 891 nM (active); in the assay with CP256, 2000 nM (active). The Potency in the assay with CP260 is 1410 nM (active); in the assay on CP262, 1020 nM (active).
As for `CCCNCC(O)COc1ccccc1C(=O)CCc1ccccc1` (centres undefined), the Potency is 891 nM (active) in the assay on ATS189; 631 nM (active) in the assay on ATS95; 1780 nM (active) with C2A; 1260 nM (active) in the assay on CP185; 1260 nM (active) in the assay on CP191; 2130 nM (active) with CP192. Further, the Potency in the assay on CP194 is 3380 nM (active); in the assay on CP201, 6750 nM (active); in the assay on CP203, 1690 nM (active); with CP211, 4780 nM (active); in the assay on CP215, 1510 nM (active); with CP217, 891 nM (active). Also, the Potency with CP237 is 447 nM (active); in the assay on CP238 it was 1000 nM (active); in the assay on CP247 it was 1000 nM (active); in the assay on CP250 it was 1000 nM (active); with CP252, 631 nM (active); in the assay with CP256, 1000 nM (active). Besides, the Potency in the assay with CP260 is 891 nM (active); with CP262 it was 4780 nM (active).
As for `CC(C)(C)C(=O)Oc1ccc(S(=O)(=O)Nc2ccccc2C(=O)NCC(=O)O)cc1`, the Potency result in the assay on ATS189, in the assay with ATS95, in the assay with C2A, with CP185, with CP191 and in the assay with CP192 was “inactive” in each case. The Potency result with CP194, in the assay with CP201, with CP203, with CP211, in the assay on CP215 and with CP217 was “inactive” in each case. For the same molecule, the Potency result in the assay on CP237, with CP238, with CP247, in the assay on CP250, in the assay on CP252 and with CP256 was “inactive” each time. The Potency result in the assay on CP260 and in the assay with CP262 was “inactive” each time.
With `CC(C)C(=O)Nc1ccc([N+](=O)[O-])c(C(F)(F)F)c1`, the Potency result with ATS189, in the assay with ATS95, in the assay on C2A, in the assay on CP185, with CP191 and in the assay with CP192 was “inactive” each time. Besides, the Potency entry in the assay on CP194, in the assay with CP201, with CP203, in the assay on CP211, in the assay with CP215 and with CP217 was “inactive” throughout. In addition, the Potency result in the assay with CP237, with CP238, in the assay on CP250, in the assay on CP252, with CP256 and in the assay with CP260 was “inactive” each time. Also, in the assay on CP262, the Potency result was “inactive”.
As to `Nc1nnc(-c2cccc(Cl)c2Cl)c(N)n1`, the Potency entry with ATS189, with ATS95, in the assay on C2A, with CP185, in the assay on CP191 and in the assay with CP192 was “inactive” in each case. The Potency result in the assay with CP194, in the assay on CP201, in the assay on CP203, in the assay on CP211, in the assay on CP215 and in the assay on CP217 was “inactive” throughout. Also, the Potency entry in the assay with CP237, in the assay on CP238, in the assay on CP247, with CP250, with CP252 and with CP256 was “inactive” each time. Moreover, the Potency result with CP260 and in the assay with CP262 was “inactive” each time.
